In ChEMBL document CHEMBL2218924, “A broad activity screen in support of a chemogenomic map for kinase signalling research and drug discovery” (Biochem J, 2013) one finds residual activity data, which are given here for 32 compounds.

The structures appear in SMILES notation.

In this experiment the target is Ribosomal protein S6 kinase alpha-6 (Homo sapiens) (UniProt Q9UK32). Particulars: at 1 µM.
Ribosomal protein S6 kinase alpha-6 (Homo sapiens), sequence (Q9UK32 whole entry): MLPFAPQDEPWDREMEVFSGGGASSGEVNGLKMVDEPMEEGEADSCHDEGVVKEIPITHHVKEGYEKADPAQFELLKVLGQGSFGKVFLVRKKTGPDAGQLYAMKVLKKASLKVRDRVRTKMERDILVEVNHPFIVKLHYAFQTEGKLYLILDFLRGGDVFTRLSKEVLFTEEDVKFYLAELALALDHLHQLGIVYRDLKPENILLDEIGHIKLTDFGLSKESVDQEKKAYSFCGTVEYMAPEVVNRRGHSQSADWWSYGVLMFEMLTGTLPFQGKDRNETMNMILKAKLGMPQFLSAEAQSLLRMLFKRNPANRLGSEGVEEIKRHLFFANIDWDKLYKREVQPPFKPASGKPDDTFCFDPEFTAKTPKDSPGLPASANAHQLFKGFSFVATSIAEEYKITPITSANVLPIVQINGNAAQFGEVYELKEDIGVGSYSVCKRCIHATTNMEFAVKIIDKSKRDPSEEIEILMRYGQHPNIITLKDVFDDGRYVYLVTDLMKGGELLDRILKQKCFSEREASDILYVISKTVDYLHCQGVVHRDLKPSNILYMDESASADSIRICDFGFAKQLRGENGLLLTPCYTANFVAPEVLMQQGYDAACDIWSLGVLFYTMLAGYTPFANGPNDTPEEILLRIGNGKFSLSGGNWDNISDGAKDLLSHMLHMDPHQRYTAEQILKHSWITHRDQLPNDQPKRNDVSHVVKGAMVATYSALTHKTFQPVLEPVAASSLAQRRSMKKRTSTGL
In the case of `O=C1NC(=O)/C(=C\c2ccc3nccnc3c2)S1`, the residual activity was found to be 101%.

On to `Cc1nc2cc3nc(-c4cccs4)cnc3cc2n1C`, for which the residual activity was determined as 101%.

Consider `c1ccc2c(-c3ccncc3)c[nH]c2c1`, for which the residual activity is 89%.

On to `COc1cc2ncnc(Nc3ccc(O)c(Br)c3)c2cc1OC`, for which the residual activity was found to be 69%.

Consider `CCC(=O)Nc1ccc2ncnc(Nc3cccc(Br)c3)c2c1`, for which the residual activity was 124%.

`Cn1cnc2cc3c(Nc4cccc(Br)c4)ncnc3cc21`: the residual activity is 115%.

As for `Cc1cc(Nc2nc(-c3ccccc3)nc3ccccc23)n[nH]1`, the residual activity stood at 43%.

Turning to `O=C1Nc2cc(Br)ccc2/C1=C1/Nc2ccccc2/C1=N\O`, the residual activity was found to be 38%.

On to `CCN(CC)CCCCN1c2ccccc2Oc2ccc(Cl)cc21`, for which the residual activity stood at 118%.

As for `Cn1nc2c3c(cccc31)C(=O)c1ccccc1-2`, the residual activity amounted to 59%.

For `COc1cc2ncnc(Nc3ccc(NC(=O)c4ccccc4)cc3)c2cc1OC`, the residual activity stood at 104%.

Regarding `Nc1nc(Nc2ccc(S(N)(=O)=O)cc2)nn1C(=S)Nc1c(F)cccc1F`, the residual activity was -2%.

Consider `CN(C)CCCn1cc(C2=C(c3c[nH]c4ccccc34)C(=O)NC2=O)c2ccccc21`, for which the residual activity was determined as 4%.

As for `N#CC(C#N)=C(N)/C(C#N)=C/c1ccc(O)cc1`, the residual activity was found to be 94%.

As to `COc1cc2ncc(-c3ccccc3)nc2cc1OC`, the residual activity amounted to 92%.

For `Cc1cncc2cccc(S(=O)(=O)N3CCCN(C(=O)CN)C[C@H]3C)c12`, the residual activity worked out at 90%.

Regarding `C[C@@H](N)[C@H]1CC[C@H](C(=O)Nc2ccncc2)CC1`, the residual activity was 110%.

As for `CC(=O)c1ccc(N2CCOCC2)cc1O`, the residual activity was 128%.

On to `COc1ccc(C(=O)Nc2sc3c(c2C(N)=O)CCCC3)cc1OC`, for which the residual activity is 118%.

In the case of `CCN(CC)C(=O)c1ccc(Nc2nc(OCC3CCCCC3)c3nc[nH]c3n2)cc1`, the residual activity came out at 28%.

As for `Cc1ccc(NC2=CC(=O)c3sc(C)nc3C2=O)cc1`, the residual activity was found to be 72%.

As for `COc1cc2ncnc(N3CCN(C(=O)Nc4ccc(Oc5ccccc5)cc4)CC3)c2cc1OC`, the residual activity stood at 106%.

Regarding `Nc1n[nH]c2nnc(-c3c(-c4ccccc4)nn4ccccc34)cc12`, the residual activity amounted to 102%.

For the compound `O=C1Nc2ccccc2/C1=C1/Nc2ccccc2/C1=N\OCCC(O)CO` (configuration not stated), the residual activity was 7%.

For the compound `Ic1cccc(CSc2nnc(-c3ccncc3)o2)c1`, the residual activity turned out to be 97%.

As to `O=c1cc(-c2cccc3c2Sc2ccccc2S3)oc(N2CCOCC2)c1`, the residual activity was 96%.

With `COc1ccc(CNc2nc(N(CCO)CCO)nc3c2ncn3C(C)C)cc1`, the residual activity came to 84%.

As to `COc1cccc(-c2cc(=O)c3ccccc3o2)c1N`, the residual activity worked out at 92%.

Turning to `NC(=O)c1ccc2[nH]c(-c3ccc(Oc4ccc(Cl)cc4)cc3)nc2c1`, the residual activity was found to be 27%.

Turning to `CNc1cc2c(Nc3cccc(Br)c3)ncnc2cn1`, the residual activity is 101%.

Regarding `O=C(Nc1cccc(Nc2cc(Nc3cccc(C(F)(F)F)c3)ncn2)c1)C1CC1`, the residual activity is 103%.

Take `Cc1nc(-c2ccccc2)c(-c2ccncc2)o1`: the residual activity was found to be 81%.

As usually defined, the residual activity is the signal under treatment as a percentage of the control signal.
